# Among all 420,000 compounds or so, about 64,000 (15%) were called active. About 27% were inconclusive and are not listed. These entries were drawn from the full list. Unmarked numbers belong to inactive results. The call rests on the fitted dose curve; in most records, active means well fitted inhibition curve with a large enough effect; inconclusive means small, poorly fitted or top-dose-only effect; inactive means flat fitted curve, though single readings scatter.
# Test: qHTS for Inhibitors of human tyrosyl-DNA phosphodiesterase 1 (TDP1): qHTS in cells in absence of CPT; further: nearly all actives have a fitted effect of over 55% in size
# Conditions: DT40 Tdp1-/- hTDP1 cells, no CPT, ATP luminescence, 48 h; activity change, negative = growth inhibition: at 46.2 µM (top of the series)
# In short: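 Growth kinetics read by CellTiter-Glo luminescence after ≥48 hr at 37 °C. Cells: DT40 Tdp1-/- stably carrying human TDP1, 400 per well, compound exposure in the absence of CPT (DMSO vehicle).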
# On the % scale 0 is the no-effect control and ±100 the full control effect; potency means the concentration at half of the fitted maximal effect.
SMILES,"activity change, negative = growth inhibition [%]",Potency
CC(C)(C)c1ccc(/C=C/C(=O)NCCCn2ccnc2)cc1,–,16.4 µM (active)
Cc1nc(N2CCCC2C(=O)O)c2oc3ccccc3c2n1 (stereo not drawn),1.8,–
COC(=O)c1cnc(Nc2cc(C)ccc2OC)c2ccccc12,2.44,–
Cc1nnc(NC(=O)CSc2nc(C3CCCCC3)nc3ccccc23)s1,-29.8,–
CCCCn1c(N)c(N(CC)C(=O)/C=C/c2ccco2)c(=O)[nH]c1=O,21.7,–
CCOc1ccc(C2c3[nH]c4ccccc4c3CCN2Cc2cn(CC)nc2C)cc1 (stereo not drawn),11.9,–
CCCCn1c(SCc2ncc(-c3ccccc3)o2)nc2cc(S(N)(=O)=O)ccc21,–,9.2 µM (active)
C[C@H](CO)N1C[C@H](C)[C@@H](CN(C)Cc2ccc3c(c2)OCO3)OCc2cnnn2CCCC1=O,-4.82,–
CC(C)(C)n1nnc(CCc2nnn(C(C)(C)C)n2)n1,-13.1,–
Nc1cc(=O)n(Cc2ccccc2)c(=O)n1Cc1ccccc1,-9.87,–
COCCNC(=O)COc1ccc(C)c(C)c1,-9.12,–
Oc1ccc(-c2nncn2-c2ccccc2)cc1,-19,–
COc1ccc(CCNC(=O)CN2C(=O)COc3ccc(S(=O)(=O)N4CCCC4)cc32)cc1OC,-1.61,–
CN1CCN(C(=O)CCc2ncc(C(F)(F)F)cc2Cl)CC1,-0.628,–
CCCN(CC(=O)Nc1ccccc1C)C(=O)c1cc(=O)[nH]c2ccccc12,-16.5,–
Cc1ccc2nc3c(cc(C(=O)NCCc4ccccc4)c(=N)n3CC3CCCO3)c(=O)n2c1 (stereo not drawn),–,20.6 µM (active)
COc1ccc(S(=O)(=O)N2CCN(C(=O)c3cccs3)CC2)cc1OC,-24.8,–
COc1ccccc1CNC(=O)c1ccc(SC)cc1OC,–,15.8 µM (active)
COc1cc(CNCc2ccc3c(c2)OCO3)c([N+](=O)[O-])cc1OC,-21.4,–
O=C(Nc1cccc2c1CCCC2)c1ccc(F)cc1,-28.2,–
COc1ccc(OC)c(C(=O)NC2CCCc3c2cnn3-c2cc(C)cc(C)c2)c1 (stereo not drawn),–,16.4 µM (active)
COC(=O)C1(CCSC)NC(c2ccc(OC)cc2OC)C2C(=O)N(c3cccc(C(C)=O)c3)C(=O)C21 (stereo not drawn),-0.329,–
CC(=O)c1ccc(N2CCN(CC(O)c3ccccc3)CC2)cc1 (stereo not drawn),-1.93,–
Cc1cc(C)cc(NC(=O)CN2C(=O)c3ccccc3C2=O)c1,-10.3,–
Oc1ccccc1-c1nc2ccc(Cl)cn2c1Nc1ccc2c(c1)OCCO2,–,23.1 µM (active)
CC(=NC1CCN(Cc2ccccc2)CC1)c1c(O)[nH]c(=O)[nH]c1=O,2.49,–
CCCCN(C(=O)COc1ccc(NC(C)=O)cc1)C1CCS(=O)(=O)C1 (stereo not drawn),-5.15,–

SMILES,"activity change, negative = growth inhibition [%]",Potency
CCc1oc(-c2ccc(OC)cc2)c(C(=O)OCCCCCO)c1C(C)OCCO (stereo not drawn),–,16.4 µM (active)
COc1ccc(Br)cc1/C=N/Nc1ccc(S(=O)(=O)Nc2ccccc2C(=O)O)cc1[N+](=O)[O-],-18.5,–
COc1ccc(-c2cc(NC=O)c3ncc(-c4ccccc4)n3c2)cc1OC,–,8.2 µM (active)
COc1ccc(S(=O)(=O)Nc2c(C)n(C)n(-c3ccccc3)c2=O)cc1,-0.229,–
Cc1ccc(CN(C)Cc2cc(=O)oc3cc(C)c(Cl)cc23)cc1,0.563,–
O=C(c1cccs1)N1C[C@H](n2cc(C3CC3)nn2)[C@@H](O)C[C@@H]1c1ccccc1,-26.4,–
Cc1ccc(NS(=O)(=O)c2ccc(C(C)(C)C)cc2)cn1,3.16,–
COC(=O)C1=C(C(=O)OC)[C@@H]2N(C)c3ccccc3[C@@]23C[C@@H](C(=O)OC)N(C(=O)c2ccco2)C3=N1,-11.6,–
CCOc1cc(C(=O)Nc2ncccn2)cc(OCC)c1OCC,0.439,–
Cc1ccc(OCC(=O)Nn2cnc3ccccc32)cc1,-10.1,–
Cc1ccc(Cl)cc1N1CCN(C(=O)c2cccn3c(=O)c4cc(Cl)ccc4nc23)CC1,-1.72,–
Cn1cnc2c1c(=O)n(Cc1ccccc1C#N)c(=O)n2C,14.5,–
Cc1cc(NC(=O)CCC2COc3ccccc3O2)no1 (stereo not drawn),-10.2,–
O=C(O)C1CCCN(S(=O)(=O)c2cccc3cccnc23)C1 (stereo not drawn),-2.56,–
CC(=O)OC(C(=O)NCCc1ccccc1)c1cccnc1 (stereo not drawn),-11.2,–
C=CCSc1nc(Cc2ccc(Cl)cc2)nc2ccccc12,-0.879,–
CC(=O)NC1(c2ccc(F)cc2)CCN(C(=O)c2c(F)cccc2F)CC1,-1.26,–
COc1cc(C2CC(=O)Oc3cc(OC)c(OC)c(OC)c32)cc(OC)c1OC (stereo not drawn),-15.9,–
COc1ccc(-c2nnn(CC(=O)N(CCO)C(C(=O)NC3CCCC3)c3ccc(F)cc3)n2)cc1 (stereo not drawn),-22.1,–
CCOc1ccccc1C1C(C(=O)OC)=CN(C)C=C1C(=O)OC,-4.81,–
COc1ccc(-c2nn(CC(=O)NC3CCCC3)c3c2cnc2ccc(F)cc23)cc1,-10.7,–
O=C(C(=O)N1CCN(c2ccccc2)CC1)c1ccc2c(c1)OCO2,-5.22,–
O=C(C1CCN(C2CCN(Cc3ccc4cc(F)ccc4n3)CC2)CC1)N1CCCC1,-18.6,–
CC(C)NC(=O)COCc1cc(-c2ccc3c(c2)OCO3)on1,-26.5,–
COCCCn1cc(CN2CC(N(C)C)CS2(=O)=O)nn1 (stereo not drawn),-7.87,–
CC(C)C(OC(=O)c1cccs1)C(=O)NC1CCCCC1 (stereo not drawn),-21.2,–
